For 53 compounds, normalized B-score (activity score, 25-100; higher = stronger inhibition) results are on record in PubChem BioAssay AID588511 (Johns Hopkins Ion Channel Center, 2011).

The structures appear in SMILES notation. The whole screen tested about 310,000 compounds, of which about 3,600 (1.2%) were called active.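 The calls were made as follows: active = ratio plate-corrected score three or more library SD toward inhibition, starting fluorescence score within five deviations; inactive = the rest.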 For the sample, actives were picked, then their nearest neighbours and some compounds at random.

This test deals with Anoctamin-1 (Mus musculus) (UniProt Q8BHY3). Nature of the test: blockers of mouse ANO1 Ca-activated Cl channel – cell-based, HTS, primary screen (AID 588511).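 As to normalized B-score (activity score, 25-100; higher = stronger inhibition): score derived from kinetic fluorescence span divided by baseline fluorescence per well.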 Conditions: HEK293 TMEM16A/YFP iodide influx fluorescence, ionomycin; at 10 µM.
Anoctamin-1 (Mus musculus), sequence (Q8BHY3 whole entry, looked up): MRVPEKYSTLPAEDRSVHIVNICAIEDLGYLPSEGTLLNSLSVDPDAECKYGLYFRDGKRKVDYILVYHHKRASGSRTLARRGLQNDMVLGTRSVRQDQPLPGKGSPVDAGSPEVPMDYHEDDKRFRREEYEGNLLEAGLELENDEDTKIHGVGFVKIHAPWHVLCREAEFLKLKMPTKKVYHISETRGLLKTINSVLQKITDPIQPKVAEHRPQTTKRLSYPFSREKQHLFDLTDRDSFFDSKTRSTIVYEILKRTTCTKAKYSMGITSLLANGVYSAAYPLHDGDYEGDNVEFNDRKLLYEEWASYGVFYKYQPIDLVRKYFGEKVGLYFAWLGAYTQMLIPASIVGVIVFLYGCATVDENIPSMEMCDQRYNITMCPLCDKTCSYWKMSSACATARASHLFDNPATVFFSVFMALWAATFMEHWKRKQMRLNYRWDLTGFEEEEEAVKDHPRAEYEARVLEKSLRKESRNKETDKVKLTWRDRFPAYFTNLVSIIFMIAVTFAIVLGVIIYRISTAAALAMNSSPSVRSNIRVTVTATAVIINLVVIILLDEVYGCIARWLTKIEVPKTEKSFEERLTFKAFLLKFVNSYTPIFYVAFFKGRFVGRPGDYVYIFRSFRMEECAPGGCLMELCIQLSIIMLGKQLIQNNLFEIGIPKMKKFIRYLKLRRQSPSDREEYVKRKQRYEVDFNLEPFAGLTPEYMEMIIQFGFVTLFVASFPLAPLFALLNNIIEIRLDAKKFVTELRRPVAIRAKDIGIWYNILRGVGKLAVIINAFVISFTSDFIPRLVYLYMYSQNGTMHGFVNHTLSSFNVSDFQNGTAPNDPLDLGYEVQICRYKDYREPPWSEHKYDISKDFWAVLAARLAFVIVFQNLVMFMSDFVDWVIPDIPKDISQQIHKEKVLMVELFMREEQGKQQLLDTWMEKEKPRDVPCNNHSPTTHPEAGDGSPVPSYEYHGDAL
Regarding `O=C(NCCS(=O)(=O)c1ccc(Br)cc1)c1ccccc1Cl`, the normalized B-score (activity score, 25-100; higher = stronger inhibition) entry is “inactive”.
The same measure for `Cc1cc(N=Nc2ccc3ccccc3c2)ccc1O`: “inactive”; for `COc1ccc(NC(=O)c2ccccc2[N+](=O)[O-])cc1OC`: “inactive”; for `COc1cc(OC)cc(C(=O)NNC(=O)CNC(=O)c2ccc(Br)o2)c1`: “inactive”.
As for `O=C(Cc1ccc(Cl)c(Cl)c1)Nc1ccc(SC(F)F)cc1`, the normalized B-score (activity score, 25-100; higher = stronger inhibition) entry was “inactive”.
For `CC(C)Nc1nc(N(c2ccccc2)c2ccccc2)nc(-n2ccnc2)n1`, the normalized B-score (activity score, 25-100; higher = stronger inhibition) entry is “inactive”.
For `CN(C)S(=O)(=O)c1ccc(Oc2ccc(S(=O)(=O)N(C)C)cc2)cc1`, the normalized B-score (activity score, 25-100; higher = stronger inhibition) result is “inactive”.
`COc1ccccc1S(=O)(=O)c1c(C)cc(C)[nH]c1=O`: the normalized B-score (activity score, 25-100; higher = stronger inhibition) result was “inactive”.
In the case of `CCC(C(=O)NCCC(C)C)N(Cc1ccccc1Cl)C(=O)c1snc(C(N)=O)c1N` (stereo not drawn), the normalized B-score (activity score, 25-100; higher = stronger inhibition) result was “inactive”.
The entry for `Cc1cc(C)c(S(=O)(=O)c2cc(F)ccc2C)c(=O)[nH]1` is “inactive”; for `CCc1ccc(C2C(C#N)=C(N)N(N3CCOCC3)C3=C2C(=O)CC(C)(C)C3)s1` (stereo not drawn) it is “inactive”.
For the compound `Cc1ccc(N2CC(C(=O)Nc3ccc(S(=O)(=O)N4CCCC4)cc3)CC2=O)cc1C` (stereo not drawn), the normalized B-score (activity score, 25-100; higher = stronger inhibition) result is “inactive”.
`N#CC1=C(SCc2ccccc2)NC(=O)C(C#N)C12CCCC2` (stereo not drawn): the normalized B-score (activity score, 25-100; higher = stronger inhibition) was 25 (active).
For `O=C(NC(Nc1nc2ccc([N+](=O)[O-])cc2s1)(C(F)(F)F)C(F)(F)F)c1ccccc1`, the normalized B-score (activity score, 25-100; higher = stronger inhibition) was 100 (active).
For the compound `COc1ccc(CCNc2cc(C)nc3c(-c4ccc(Cl)cc4)c(C)nn23)cc1OC`, the normalized B-score (activity score, 25-100; higher = stronger inhibition) entry was “inactive”.
For `COc1ccc([C@H]2[C@H](C(C)=O)N3N=Cc4ccccc4C3C23C(=O)OC(C)(C)OC3=O)cc1` (stereo partly drawn), the normalized B-score (activity score, 25-100; higher = stronger inhibition) entry is “inactive”.
Consider `CSc1ncccc1C(=O)OCc1ccc(Br)cc1`, for which the normalized B-score (activity score, 25-100; higher = stronger inhibition) result is “inactive”.
`Cc1ccc(NC(=O)C2CC2c2ccccc2)cc1` (stereo not drawn): the normalized B-score (activity score, 25-100; higher = stronger inhibition) entry is “inactive”.
The same measure for `CSc1ccccc1OCc1cc(C(=O)N2C[C@H]3CC[C@H]2C3)no1`: “inactive”; for `O=C(NCc1ccc2c(c1)OCO2)c1cc(F)c(F)cc1Cl`: “inactive”.
Consider `CCC1(C)Cc2c(sc3[nH]c(=S)n(Cc4ccccc4)c(=O)c23)CO1` (stereo not drawn), for which the normalized B-score (activity score, 25-100; higher = stronger inhibition) result is “inactive”.
As for `O=C(OC1CCOC1=O)c1cccc(S(=O)(=O)Nc2ccc(F)cc2)c1` (stereo not drawn), the normalized B-score (activity score, 25-100; higher = stronger inhibition) result is “inactive”.
Take `CC(=O)Nc1ccc(NC(=O)CSc2nnnn2-c2ccccc2F)cc1`: the normalized B-score (activity score, 25-100; higher = stronger inhibition) entry is “inactive”.
Turning to `COCCn1c(Cc2cccn2C)nnc1SCC(=O)Nc1nccs1`, the normalized B-score (activity score, 25-100; higher = stronger inhibition) result is “inactive”.
The entry for `Cc1ccc(-c2nn(-c3ccc(F)cc3)cc2C(=O)NCC(c2cccs2)N2CCOCC2)cc1` (stereo not drawn) is “inactive”; for `O=C(Cn1cnc2ccccc2c1=O)Nc1cccc(S(=O)(=O)N2CCCCC2)c1` it is “inactive”; for `Nc1nc(SCC(=O)Nc2cc(C(F)(F)F)ccc2Cl)[nH]c(=O)c1NC(=O)c1ccco1` it is “inactive”.
The entry for `CC1CN(C(=O)c2ccc3c(c2)OCO3)OC(c2ccccc2)O1` (stereo not drawn) is “inactive”; for `O=S(=O)(ON(c1ccccc1)S(=O)(=O)c1ccccc1)c1ccccc1` it is “inactive”.
Take `O=C(CSc1ncn[nH]1)Nc1nc(-c2cccc([N+](=O)[O-])c2)cs1`: the normalized B-score (activity score, 25-100; higher = stronger inhibition) entry is “inactive”.
On to `CN(Cc1ccccc1)C(=O)COc1ccccc1`, for which the normalized B-score (activity score, 25-100; higher = stronger inhibition) result is “inactive”.
The entry for `CC(C)C(=O)Nc1cccc(NC(=S)NC(=O)C(c2ccccc2)c2ccccc2)c1` is “inactive”; for `Cc1ccc(S(=O)(=O)NCc2csc(C)n2)c(C)c1` it is “inactive”; for `COc1ccc(C(=O)N2CCCCC2C(=O)Nc2ccc(-n3nc(C)cc3C)cc2)o1` (stereo not drawn) it is “inactive”.
For `CCOC(=O)c1ccc(-n2c(CCC(=O)O)ccc2-c2ccccc2)cc1`, the normalized B-score (activity score, 25-100; higher = stronger inhibition) entry is “inactive”.
`O=C(Nc1cccc(S(=O)(=O)N2CCCCC2)c1)c1ccc2c(c1)OCO2`: the normalized B-score (activity score, 25-100; higher = stronger inhibition) entry is “inactive”.
Take `Cc1cc(C=O)c(C)n1-c1ccc(NC2CCCCC2)c([N+](=O)[O-])c1`: the normalized B-score (activity score, 25-100; higher = stronger inhibition) was 100 (active).
The entry for `CCN1CCN(c2cc3nc(C)n(Cc4ccccc4)c(=O)c3cc2NC(=O)c2ccccc2F)CC1` is “inactive”.
Take `CN1OC(COC(=O)c2ccc(Cl)cc2)CC1c1ccccc1` (stereo not drawn): the normalized B-score (activity score, 25-100; higher = stronger inhibition) is 100 (active).
As to `CCCCCCCCCCCCN1C(=O)CSC1c1cccnc1` (stereo not drawn), the normalized B-score (activity score, 25-100; higher = stronger inhibition) is 25 (active).
On to `Cc1ccc(C)c(N2CCN(C(=O)CCCCCn3c(=S)[nH]c4ccc(N5CCOCC5)cc4c3=O)CC2)c1`, for which the normalized B-score (activity score, 25-100; higher = stronger inhibition) entry is “inactive”.
Take `CC1CCN(C(=O)CN(c2ccc(Oc3ccccc3)cc2)S(C)(=O)=O)CC1`: the normalized B-score (activity score, 25-100; higher = stronger inhibition) result is “inactive”.
`O=C(CSC(=S)N1CCCCC1)c1c(F)cccc1F`: the normalized B-score (activity score, 25-100; higher = stronger inhibition) result is “inactive”.
The same measure for `Cc1ccc2c(c1)N(CC(=O)N1CCCC(C)C1)C(=O)CO2` (stereo not drawn): “inactive”.
For the compound `O=C(Nc1ccccc1F)c1ccccc1-c1ccccc1`, the normalized B-score (activity score, 25-100; higher = stronger inhibition) entry was “inactive”.
On to `COc1ccc(CCC(=O)c2ccc(OC)cc2)cc1`, for which the normalized B-score (activity score, 25-100; higher = stronger inhibition) was 100 (active).
With `Cc1ccc(OCc2cc(C(=O)N(C)CCc3ccccc3)no2)cc1C`, the normalized B-score (activity score, 25-100; higher = stronger inhibition) result was “inactive”.
Take `O=C(O)Cc1csc(NC(=O)CSc2nnnn2-c2ccc(O)cc2)n1`: the normalized B-score (activity score, 25-100; higher = stronger inhibition) result was “inactive”.
Take `Cc1ccc(CNS(=O)(=O)CCNC(=O)c2ccccc2)cc1`: the normalized B-score (activity score, 25-100; higher = stronger inhibition) result is “inactive”.
`CC1(C)C=C2[C@H]3CC[C@@H]4[C@@]5(C)CCC(=O)C(C)(C)[C@@H]5CC[C@@]4(C)[C@]3(C)CC[C@@]2(C(=O)O)CC1`: the normalized B-score (activity score, 25-100; higher = stronger inhibition) was 100 (active).
`CC(=O)c1ccccc1OCc1ccc(C(=O)c2ccccc2)cc1`: the normalized B-score (activity score, 25-100; higher = stronger inhibition) was 25 (active).
On to `Cc1ccc(Nc2cc(=O)n(C3CCCCC3)c(=O)[nH]2)cc1C`, for which the normalized B-score (activity score, 25-100; higher = stronger inhibition) entry was “inactive”.
Regarding `CCSc1nsc(NC(=O)Nc2cccc(C(C)=O)c2)n1`, the normalized B-score (activity score, 25-100; higher = stronger inhibition) entry was “inactive”.
